# Measurements: the supplement of paper PMC10646978
# ± gives the standard deviation.
# How the values were obtained:
# Settings in all cases: modulator concentration 10 µM
# [1] = system: RAW-Dual (murine macrophage reporter line); assay: NF-kB reporter (SEAP) activity fold change vs agonist alone; higher = enhanced NF-kB activity
# Procedure, shortened: (§1)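 RAW-Dual murine macrophage reporter cells were plated at 50 000 per well in 384-well plates, pin-transferred compound to 10 μM final, and pre-incubated for 1 hour at 37 °C before a PRR agonist was added and the cells incubated overnight. NF-κB activity was read from supernatant SEAP with QUANTI-Blue at 620 nm absorbance, and IRF activity from Lucia luciferase with QUANTI-Luc by luminescence. Each signal was expressed as fold change by dividing by the mean agonist-only control on the same plate. Two replicate plates were averaged, with errors obtained by propagation.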
# [2] = system: RAW-Dual (murine macrophage reporter line); assay: IRF reporter (Lucia luciferase) activity fold change vs agonist alone; higher = enhanced IRF activity
# Procedure, shortened: as §1
# [3] = system: RAW-Dual (murine macrophage reporter line); assay: viability score (confluency relative to resting cells, overnight) (fraction); higher = more viable, active = viable (0.7 or more)
# Procedure, shortened: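 RAW-Dual macrophages in 384-well plates were treated overnight with compound at 10 μM final. IncuCyte imaging recorded confluency, and IncuCyte software built two confluency masks across every imaged well. The viability score expresses confluency relative to resting cells and was judged against a cutoff, which a compound met only if both masks exceeded 70% of resting cells.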
# [4] = agonist: CpG ODN 1826 0.5 ug/mL
SMILES,"NF-kB reporter [1, 4]",NF-kB reporter ([1]; agonist: LPS 0.1 ug/mL),NF-kB reporter ([1]; agonist: MPLA […]),IRF reporter ([2]; agonist: 3'3'-cGAMP 10 ug/mL),IRF reporter ([2]; agonist: LPS 0.1 ug/mL),IRF reporter ([2]; agonist: MPLA […]),viability score [3]
O=[N+]([O-])c1ccc(CSc2nc3cccnc3[nH]2)cc1,1.17 ± 0.19,0.949 ± 0.12,0.905 ± 0.077,0.935 ± 0.028,1.16 ± 0.12,1.22 ± 0.2,1.01 (active)
CCOc1nccn2c(CNC(=O)c3cccnc3)nnc12,0.929 ± 0.098,1.05 ± 0.084,1.11 ± 0.15,1.03 ± 0.064,1.02 ± 0.19,1 ± 0.4,0.988 (active)
CC(C)NCC(O)COCCOc1ccc(C(C)(C)C)cc1.Cl (configuration not stated),0.593 ± 0.039,1.06 ± 0.079,1.13 ± 0.079,0.569 ± 0.034,1.31 ± 0.14,1.57 ± 0.37,0.934 (active)
Cc1cc(-c2ccccc2)nnc1NCCN1CCOCC1.Cl.Cl,1.19 ± 0.28,1.04 ± 0.1,1 ± 0.073,0.966 ± 0.049,1.28 ± 0.14,1.27 ± 0.12,0.989 (active)
Br.Cc1nc(C)c(-c2csc(Nc3cccc(C(=O)O)c3)n2)s1,0.754 ± 0.067,0.883 ± 0.082,1.08 ± 0.11,0.882 ± 0.048,1.36 ± 0.087,1.56 ± 0.13,1 (active)
Cc1ccccc1CC(CC(=O)O)C(=O)O (configuration not stated),1.1 ± 0.089,0.979 ± 0.12,0.93 ± 0.094,1.03 ± 0.048,1.21 ± 0.12,1.3 ± 0.19,1.03 (active)
OC(Cn1cncn1)(Cn1cncn1)c1ccc(F)cc1F,0.875 ± 0.072,0.967 ± 0.066,1.05 ± 0.091,1.02 ± 0.052,1.46 ± 0.096,1.62 ± 0.18,0.988 (active)
O=C(COC(=O)c1ccc(Cl)c([N+](=O)[O-])c1)c1ccc(Cl)cc1,0.942 ± 0.072,0.978 ± 0.081,0.99 ± 0.093,0.929 ± 0.035,1.22 ± 0.18,1.36 ± 0.29,1.01 (active)
COC(=O)[C@]12CCC(C)(C)C[C@H]1[C@H]1C(=O)C=C3[C@@]4(C)C=C(C#N)C(=O)C(C)(C)[C@@H]4CC[C@@]3(C)[C@]1(C)CC2,0.0752 ± 0.0037,0.294 ± 0.025,0.937 ± 0.086,0.0972 ± 0.012,0.571 ± 0.071,0.585 ± 0.14,0.246 (inactive)
CCOC(=O)C1=C(C)NC(C)=C(C(=O)OCC)C1c1cc(Cl)cc(Cl)c1OC,0.478 ± 0.064,0.44 ± 0.037,1.05 ± 0.1,1.07 ± 0.16,0.852 ± 0.039,2.23 ± 0.43,0.216 (inactive)
CCS(=O)(=O)c1ccc(-c2ccc(NC(=O)c3cccc(OC)c3OC)cc2)nn1,0.914 ± 0.059,0.977 ± 0.1,1.01 ± 0.1,1.05 ± 0.053,1.2 ± 0.26,1.36 ± 0.4,0.955 (active)
O=C(c1ccc(I)cc1)N(C1CCCCC1)C1CCCCC1,0.976 ± 0.1,1.03 ± 0.099,1.09 ± 0.056,0.832 ± 0.044,1.02 ± 0.13,1.18 ± 0.3,0.997 (active)
COCC(C)(CNS(=O)(=O)c1ccccc1Br)OC (configuration not stated),0.978 ± 0.091,1.13 ± 0.091,0.933 ± 0.1,0.982 ± 0.049,1.07 ± 0.11,1.06 ± 0.18,0.993 (active)
Oc1ccc(N=Cc2ccccc2)cc1,1.38 ± 0.18,1.2 ± 0.079,2.67 ± 0.18,0.605 ± 0.037,0.924 ± 0.082,1.58 ± 0.35,0.988 (active)
Oc1c(Cl)cc(Cl)cc1C=Nc1cc(Cl)cc(Cl)c1,0.734 ± 0.14,0.915 ± 0.076,0.761 ± 0.066,0.437 ± 0.019,1.05 ± 0.1,1.09 ± 0.14,0.734 (active)
c1ccc(-n2nnnc2SCc2ccc3c(c2)OCO3)cc1,1.1 ± 0.096,1.22 ± 0.14,1.46 ± 0.096,0.785 ± 0.029,0.988 ± 0.11,1.13 ± 0.25,0.998 (active)
COC(=O)c1cccc(-c2ccc(C=NN3C(=O)C4C5C=CC(CC5)C4C3=O)o2)c1 (configuration not stated),1.04 ± 0.1,1.14 ± 0.082,0.815 ± 0.055,0.867 ± 0.025,1.55 ± 0.22,1.36 ± 0.14,1 (active)
Cc1cc(OC2CN(C(=O)Cc3noc4ccccc34)C2)cc(=O)n1C1CC1,1.18 ± 0.072,1.08 ± 0.088,0.996 ± 0.043,0.919 ± 0.072,1 ± 0.061,0.957 ± 0.14,0.999 (active)

SMILES,"NF-kB reporter [1, 4]",NF-kB reporter ([1]; agonist: LPS 0.1 ug/mL),NF-kB reporter ([1]; agonist: MPLA […]),IRF reporter ([2]; agonist: 3'3'-cGAMP 10 ug/mL),IRF reporter ([2]; agonist: LPS 0.1 ug/mL),IRF reporter ([2]; agonist: MPLA […]),viability score [3]
Cc1cc(CNS(=O)(=O)Cc2ccc(C(F)(F)F)cc2)c(C)o1,1.01 ± 0.087,0.963 ± 0.076,0.951 ± 0.044,1.26 ± 0.068,1.34 ± 0.083,1.37 ± 0.23,0.383 (inactive)
O=C(CN(CCc1ccccc1)S(=O)(=O)c1ccc(Cl)cc1)NCc1ccccn1,0.824 ± 0.065,0.95 ± 0.049,0.987 ± 0.092,0.741 ± 0.035,1.45 ± 0.084,1.49 ± 0.16,1.02 (active)
NCC(O)CNCCc1ccccc1 (configuration not stated),0.782 ± 0.067,1.02 ± 0.13,1.22 ± 0.069,0.575 ± 0.021,1.12 ± 0.12,1.02 ± 0.093,1 (active)
O=C(OC(=Cc1nccn1Cc1ccc(Cl)cc1)c1ccccc1)c1ccccc1,0.323 ± 0.021,0.481 ± 0.05,0.394 ± 0.026,0.37 ± 0.015,1.36 ± 0.12,1.51 ± 0.13,0.973 (active)
COc1cc2nc(N3CCN(C(=O)c4ccco4)CC3)nc(N)c2cc1OC.Cl,0.888 ± 0.21,1.12 ± 0.056,0.953 ± 0.079,0.9 ± 0.032,1.22 ± 0.14,1.33 ± 0.2,1 (active)
Cl.N=C1CCCN1Cc1[nH]c(=O)[nH]c(=O)c1Cl,1.46 ± 0.062,0.379 ± 0.037,0.688 ± 0.06,0.423 ± 0.028,0.796 ± 0.23,0.995 ± 0.31,0.961 (active)
COc1c(C)c2c(c(O)c1C/C=C(\C)CCC(=O)OCCN1CCOCC1)C(=O)OC2,0.66 ± 0.12,0.222 ± 0.02,0.517 ± 0.047,0.608 ± 0.049,1.28 ± 0.13,1.24 ± 0.13,0.813 (active)
Cc1cccc2sc(OC3CN(C(=O)Nc4ccccc4C(F)(F)F)C3)nc12,0.912 ± 0.047,1.13 ± 0.089,0.872 ± 0.043,1.12 ± 0.065,1.19 ± 0.19,1.15 ± 0.31,0.981 (active)
CC1=CC(=NS(=O)(=O)c2ccc(C)cc2)C=C(Cl)C1=O,0.635 ± 0.068,0.706 ± 0.038,0.68 ± 0.062,0.451 ± 0.02,0.611 ± 0.04,0.428 ± 0.038,0.89 (active)
Cc1cccc(C)c1OCC(=O)N[C@@H](Cc1ccccc1)[C@@H](O)C[C@H](Cc1ccccc1)NC(=O)[C@H](C(C)C)N1CCCNC1=O,0.665 ± 0.082,0.889 ± 0.058,1.24 ± 0.12,0.67 ± 0.04,1.2 ± 0.071,1.37 ± 0.12,1.02 (active)
C[C@H](N[C@@H](CCc1ccccc1)C(=O)O)C(=O)N1CCC[C@H]1C(=O)O.O.O,1.15 ± 0.086,1.09 ± 0.16,1.03 ± 0.073,1.17 ± 0.31,0.953 ± 0.057,0.906 ± 0.077,0.993 (active)
Cn1c(=O)cc(N2CCC[C@@H](N)C2)n(Cc2ccccc2C#N)c1=O,1.19 ± 0.25,1.25 ± 0.28,2.23 ± 1.3,0.958 ± 0.031,1.3 ± 0.35,1.33 ± 0.26,0.99 (active)
CN1CCN(c2ccc3nc(-c4c(N)c5c(F)cccc5[nH]c4=O)[nH]c3c2)CC1,0.277 ± 0.1,1.19 ± 0.35,1.39 ± 0.59,0.0238 ± 0.0011,0.491 ± 0.07,0.197 ± 0.015,0.799 (active)
CCN(CC)CCNC(=O)c1c(C)[nH]c(/C=C2\C(=O)Nc3ccc(F)cc32)c1C,0.102 ± 0.0079,0.192 ± 0.015,0.475 ± 0.031,0.0578 ± 0.003,0.0794 ± 0.014,0.0928 ± 0.022,0.359 (inactive)
CCc1cc2c(-c3ccccc3)cc(=O)oc2cc1OC(C)=O,0.702 ± 0.12,1.09 ± 0.088,0.886 ± 0.085,0.974 ± 0.069,1.07 ± 0.3,1.07 ± 0.21,1 (active)
Cc1ncsc1C(=O)N1CC(OCC(F)(F)F)C1,0.974 ± 0.11,0.996 ± 0.08,1.01 ± 0.095,1.08 ± 0.11,1.01 ± 0.09,0.999 ± 0.25,1 (active)
CCC[C@@H]1C[C@@H](C(=O)N[C@@H]([C@H]2O[C@H](SC)[C@H](OP(=O)(O)O)[C@@H](O)[C@H]2O)[C@H](C)Cl)N(C)C1,0.953 ± 0.08,0.954 ± 0.059,0.952 ± 0.043,0.972 ± 0.073,1.01 ± 0.09,1.15 ± 0.092,1 (active)
CCOC(=O)c1ccc(-c2ccc(C=C(C#N)C(=O)Nc3ccc(F)cc3)o2)cc1,0.979 ± 0.09,1.08 ± 0.063,1.05 ± 0.068,0.929 ± 0.042,1.29 ± 0.25,1.06 ± 0.14,1.01 (active)
